Drawing on PubChem BioAssay (EPA / NIEHS), this text covers outcome and AC50 for 7 molecules.

For orientation: AC50 means the concentration at which the activity in the assay is half-maximal.

Inconclusive results are not listed. Calls of active or inactive are those of the source. Rule for the calls, unless noted: active = hit-call score of the fitted dose curve at least 0.9, where 1 is the maximum; inactive = score below 0.9.

The target in assay [1] is Retinoic acid receptor RXR-alpha (Homo sapiens) (UniProt P19793). As to the kind of experiment: ATG_RXRa_TRANS: Attagene TRANS-FACTORIAL HepG2 Assay for human Retinoid X Receptor alpha (RXRa) (AID 2283012; active = hit-call score of the fitted dose curve at least 0.9, where 1 is the maximum). Summed up: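 Transient transfection of human HepG2 with multiple GAL4-UAS reporter constructs; 24 h compound exposure; total RNA isolated, reverse-transcribed, PCR-amplified, 6-FAM labelled, HpaI-cut, resolved by capillary electrophoresis. Positive-direction fit versus DMSO.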
Sequence of Retinoic acid receptor RXR-alpha (Homo sapiens) (P19793 whole entry, looked up, the tested form may be a part): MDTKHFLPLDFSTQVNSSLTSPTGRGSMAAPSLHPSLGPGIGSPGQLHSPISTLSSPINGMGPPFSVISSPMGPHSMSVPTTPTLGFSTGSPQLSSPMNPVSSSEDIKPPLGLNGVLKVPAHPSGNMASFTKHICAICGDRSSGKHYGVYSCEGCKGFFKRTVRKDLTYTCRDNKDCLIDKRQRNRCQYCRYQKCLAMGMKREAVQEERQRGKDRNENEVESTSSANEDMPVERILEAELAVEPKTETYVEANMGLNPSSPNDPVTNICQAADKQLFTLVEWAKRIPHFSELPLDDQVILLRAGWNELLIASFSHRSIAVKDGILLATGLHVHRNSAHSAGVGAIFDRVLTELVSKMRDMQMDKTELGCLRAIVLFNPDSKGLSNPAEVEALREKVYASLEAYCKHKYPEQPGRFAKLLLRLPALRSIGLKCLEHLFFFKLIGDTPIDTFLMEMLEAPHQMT

Assay [2] addresses human Retinoid X Receptor beta (RXRb), RXRB (gene 6257) (UniProt P28702). As to the kind of experiment: ATG_RXRb_TRANS: Attagene TRANS-FACTORIAL HepG2 Assay for human Retinoid X Receptor beta (RXRb) (AID 2283013; active = hit-call score of the fitted dose curve at least 0.9, where 1 is the maximum). Summed up:
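Transfect HepG2 with GAL4-UAS multi-reporter constructs (chimeric NR-Gal4, TRANS format); dose compound 24 h; isolate RNA, RT-PCR, FAM primer extension, HpaI digest; quantify by capillary electrophoresis; positive direction vs DMSO.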

Read-out in assay [3]: E-selectin (Homo sapiens) (UniProt P16581)
As to the kind of experiment: BSK_3C_Eselectin: BioMAP Diversity Plus: 3C Assay for Eselectin Biomarker Activity (AID 2283015).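 For outcome: cell surface E-selectin protein quantified by ELISA 24 h after dosing.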 Conditions: primary human endothelial cells (HUVEC); actives raise or lower the signal. Summed up: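 Human vascular endothelium from umbilical vein is exposed to test chemicals for 24 h. E-selectin levels are read by ELISA and compared with DMSO controls.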

Read-out in assay [4]: Interleukin-1 alpha (IL1a), IL1A (gene 3552)
As to the kind of experiment: BSK_BE3C_IL1a: BioMAP Diversity Plus: BE3C Assay for Interleukin-1 alpha (IL1a) Biomarker Activity (AID 2283016). To be noted: primary human bronchial epithelial cells; actives raise or lower the signal. Summed up:
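BE3C primary human bronchial epithelium; cpd 24 h; IL-1a by ELISA; bidirectional fit vs DMSO; parallel SRB (0.1% SRB, 10% TCA fix, 560 nm) for cytotoxicity.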

Read-out in assay [5]: Monocyte Chemoattractant Protein-1 (MCP1), CCL2 (gene 6347)
As to the kind of experiment: BSK_3C_MCP1: BioMAP Diversity Plus: 3C Assay for Monocyte Chemoattractant Protein-1 (MCP1) Biomarker Activity (AID 2283017). To be noted: primary human endothelial cells (HUVEC); actives raise or lower the signal. Put shortly: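 Endothelial cells from human umbilical vein are dosed with chemical, cultured 24 h, then assayed for MCP-1 by ELISA; both increases and decreases are modelled against DMSO controls.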

Read-out in assay [6]: Monocyte Chemoattractant Protein-1 (MCP1), CCL2 (gene 6347)
As to the kind of experiment: BSK_4H_MCP1: BioMAP Diversity Plus: 4H Assay for Monocyte Chemoattractant Protein-1 (MCP1) Biomarker Activity (AID 2283018). To be noted: primary human endothelial cells (HUVEC); actives raise or lower the signal. Put shortly:
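ELISA read-out of MCP-1 from human vascular endothelial primary cells taken at 24 hours after compound exposure. Activity was fitted in both directions relative to DMSO, which served as negative control.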

Read-out in assay [7]: Human Leukocyte Antigen - DR isotype (HLADR), HLA-DRA (gene 3122)
As to the kind of experiment: BSK_3C_HLADR: BioMAP Diversity Plus: 3C Assay for Human Leukocyte Antigen - DR isotype (HLADR) Biomarker Activity (AID 2283019).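 For outcome: ELISA of cell-surface HLA-DR on HUVEC 24 h after dosing.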 Conditions: primary human endothelial cells (HUVEC); actives raise or lower the signal. Put shortly:
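Endothelial cells from human umbilical vein are treated with test chemical; after 24 h, HLA-DR levels are measured by ELISA. Data are fitted in both directions using DMSO as the baseline.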

Read-out in assay [8]: Interleukin-8 (IL8), CXCL8 (gene 3576)
As to the kind of experiment: BSK_3C_IL8: BioMAP Diversity Plus: 3C Assay for Interleukin-8 (IL8) Biomarker Activity (AID 2283020). To be noted: primary human endothelial cells (HUVEC); actives raise or lower the signal. Put shortly:
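ELISA read-out of IL-8 from human umbilical vein endothelium, measured 24 h after chemical dosing. Activity is expressed relative to DMSO negative control, with both increases and decreases fitted.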

Read-out in assay [9]: Monokine induced gamma interferon (MIG), CXCL9 (gene 4283)
As to the kind of experiment: BSK_3C_MIG: BioMAP Diversity Plus: 3C Assay for Monokine induced gamma interferon (MIG) Biomarker Activity (AID 2283021).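 For AC50: MIG protein level measured by immunoassay in the treated endothelial cultures.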 Conditions: primary human endothelial cells (HUVEC); actives raise or lower the signal. Put shortly:
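Read-out is ELISA detection of MIG on human umbilical vein endothelial cells, taken 24 h after dosing. Gain or loss of signal was scored relative to DMSO controls using bidirectional curve fitting.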

Assay [10] can be described thus: BSK_3C_SRB: Viability Assessment in the BioMAP Diversity Plus: 3C Assay (AID 2283023).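 Note: fitted both ways against DMSO so a hit may be signal rise or drop.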 To be noted: primary human endothelial cells (HUVEC). Summed up: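 Cells were dosed with chemical, cultured 24 h, fixed with 10% TCA, stained with 0.1% SRB and read at 560 nm. Human umbilical vein endothelium was used; DMSO served as negative control and baseline.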
Read-out in assay [11]: Matrix Metallopeptidase 1 (MMP1), MMP1 (gene 4312)
The experiment in a line: BSK_BE3C_MMP1: BioMAP Diversity Plus: BE3C Assay for Matrix Metallopeptidase 1 (MMP1) Biomarker Activity (AID 2283024). Conditions: primary human bronchial epithelial cells; actives raise or lower the signal. Summed up:
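Human bronchial epithelial cells (BE3C system) exposed to compound for 24 h; MMP1 then quantified by ELISA. Activity was fitted in both directions relative to DMSO.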

Read-out in assay [12]: Pselectin, SELP (gene 6403)
As to the kind of experiment: BSK_4H_Pselectin: BioMAP Diversity Plus: 4H Assay for Pselectin Biomarker Activity (AID 2283026). To be noted: primary human endothelial cells (HUVEC); actives raise or lower the signal. Summed up: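 ELISA read-out of P-selectin on human umbilical vein endothelium after 24 h of dosing. Values derive from bidirectional fitting relative to DMSO. Parallel SRB protein staining flagged overt cytotoxicity.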

Assay [13] in a line: BSK_BE3C_SRB: Viability Assessment in the BioMAP Diversity Plus: BE3C Assay (AID 2283028). To be noted: primary human bronchial epithelial cells. Put shortly:
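Overt cytotoxicity was assessed as total protein in confluent human primary bronchial epithelial cultures 24 h after chemical addition, using 0.1% sulforhodamine B staining read at 560 nm.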

Read-out in assay [14]: Thrombomodulin, THBD (gene 7056)
As to the kind of experiment: BSK_3C_Thrombomodulin: BioMAP Diversity Plus: 3C Assay for Thrombomodulin Biomarker Activity (AID 2283029). To be noted: primary human endothelial cells (HUVEC); actives raise or lower the signal. Put shortly: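 Read-out is ELISA of thrombomodulin on human umbilical vein endothelium 24 h after chemical dosing. Gain or loss of signal is scored relative to DMSO. Overt cytotoxicity is checked in parallel cultures by sulforhodamine B staining.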

Read-out in assay [15]: Urokinase-type plasminogen activator receptor (uPAR), PLAUR (gene 5329)
The experiment in a line: BSK_4H_uPAR: BioMAP Diversity Plus: 4H Assay for Urokinase-type plasminogen activator receptor (uPAR) Biomarker Activity (AID 2283030). Conditions: primary human endothelial cells (HUVEC); actives raise or lower the signal. Summed up: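 Chemicals are dosed onto human vascular endothelial primary cells (umbilical vein). After 24 h, uPAR is read by ELISA. Gain or loss of signal is fitted relative to DMSO.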

Read-out in assay [16]: Vascular endothelial growth factor receptor 2 (Homo sapiens) (UniProt P35968)
The experiment in a line: BSK_4H_VEGFRII: BioMAP Diversity Plus: 4H Assay for Vascular endothelial growth factor receptor 2 (VEGFR2) Biomarker Activity (AID 2283031). Conditions: primary human endothelial cells (HUVEC); actives raise or lower the signal. Summed up: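 VEGFRII levels on human vascular endothelial primary cells were determined by ELISA at 24 hours post-dosing, with gain- or loss-of-signal fitted against DMSO controls.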

The target in assay [17] is human Vitamin D Receptor (VDR), VDR (gene 7421) (UniProt P11473). As to the kind of experiment: ATG_VDR_TRANS: Attagene TRANS-FACTORIAL HepG2 Assay for human Vitamin D Receptor (VDR) (AID 2283022; active = hit-call score of the fitted dose curve at least 0.9, where 1 is the maximum). Put shortly:
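Fluorescence of labelled reporter cDNA fragments, resolved by capillary electrophoresis, gives mRNA induction after 24 h treatment of HepG2 cells carrying transfected Gal4-fusion reporter units. Activity is fitted in the positive direction with DMSO as baseline.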

A short description of assay [18]: BSK_4H_SRB: Viability Assessment in the BioMAP Diversity Plus: 4H Assay (AID 2283027).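 For AC50: curves fitted both ways versus DMSO so AC50 may be loss or gain.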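 Note: cells exposed to compound for 24 h before staining.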 To be noted: primary human endothelial cells (HUVEC). Summed up:
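Human umbilical vein endothelial cells were dosed with chemical and, after 24 h, fixed with 10% TCA, stained with 0.1% sulforhodamine B, and read at 560 nm to give total protein as a cytotoxicity measure. Bidirectional fitting relative to DMSO control.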

Assay [19] can be described thus: BSK_3C_Vis: BioMAP Diversity Plus: 3C Assay for Morphology Visualization (AID 2283025).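 For AC50: light microscopy image of cell morphology used as background control.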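 Note: fitted both ways so gain or loss versus DMSO counts.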 Conditions: primary human endothelial cells (HUVEC). Put shortly: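 Chemicals were added to primary human umbilical vein endothelium, cells were incubated 24 h, and morphology was then visualized by light microscopy. Gain or loss of signal was fitted bidirectionally relative to DMSO.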

Assay [20] addresses human Thyroid Receptor alpha (THRa1), THRA (gene 7067) (UniProt P10827). As to the kind of experiment: ATG_THRa1_TRANS: Attagene TRANS-FACTORIAL HepG2 Assay for human Thyroid Receptor alpha (THRa1) (AID 2283014; active = hit-call score of the fitted dose curve at least 0.9, where 1 is the maximum). Summed up: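 First, HepG2 cells receive multiple GAL4-UAS reporter units and the chimeric receptor. They are then dosed for 24 h, after which RNA is reverse-transcribed, amplified, labelled, HpaI-cut and sized by capillary electrophoresis; gain relative to DMSO is scored.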

Sequence of human Vitamin D Receptor (VDR), VDR (gene 7421) (P11473 whole entry, looked up, the tested form may be a part): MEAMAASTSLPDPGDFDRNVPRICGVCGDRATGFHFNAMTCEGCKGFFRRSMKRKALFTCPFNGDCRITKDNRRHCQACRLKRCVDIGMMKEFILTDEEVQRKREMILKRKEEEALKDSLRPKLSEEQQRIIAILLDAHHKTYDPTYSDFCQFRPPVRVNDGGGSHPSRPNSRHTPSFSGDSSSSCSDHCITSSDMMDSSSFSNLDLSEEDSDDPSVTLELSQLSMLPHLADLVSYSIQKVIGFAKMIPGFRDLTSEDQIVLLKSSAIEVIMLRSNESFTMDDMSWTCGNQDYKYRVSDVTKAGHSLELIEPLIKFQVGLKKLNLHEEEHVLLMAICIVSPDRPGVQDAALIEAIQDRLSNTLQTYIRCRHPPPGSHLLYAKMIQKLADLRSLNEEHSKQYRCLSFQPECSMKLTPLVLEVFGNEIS
Sequence of E-selectin (Homo sapiens) (P16581 whole entry, looked up): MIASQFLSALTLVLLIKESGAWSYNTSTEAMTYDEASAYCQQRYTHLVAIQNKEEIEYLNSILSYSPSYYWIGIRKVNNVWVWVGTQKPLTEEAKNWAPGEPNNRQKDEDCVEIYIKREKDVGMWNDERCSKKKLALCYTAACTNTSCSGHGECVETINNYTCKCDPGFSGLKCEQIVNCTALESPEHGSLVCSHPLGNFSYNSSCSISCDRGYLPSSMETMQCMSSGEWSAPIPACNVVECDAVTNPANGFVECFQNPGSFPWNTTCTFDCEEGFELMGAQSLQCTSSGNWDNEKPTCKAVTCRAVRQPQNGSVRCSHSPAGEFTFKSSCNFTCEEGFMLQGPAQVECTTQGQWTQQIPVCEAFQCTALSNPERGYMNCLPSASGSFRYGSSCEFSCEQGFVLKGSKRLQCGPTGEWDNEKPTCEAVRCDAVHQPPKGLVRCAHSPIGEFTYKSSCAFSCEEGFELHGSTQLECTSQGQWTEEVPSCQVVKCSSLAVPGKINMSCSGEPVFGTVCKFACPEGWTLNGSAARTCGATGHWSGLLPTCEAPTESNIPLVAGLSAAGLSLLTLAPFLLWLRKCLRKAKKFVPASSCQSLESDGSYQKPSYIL
Sequence of human Retinoid X Receptor beta (RXRb), RXRB (gene 6257) (P28702 whole entry, looked up, the tested form may be a part): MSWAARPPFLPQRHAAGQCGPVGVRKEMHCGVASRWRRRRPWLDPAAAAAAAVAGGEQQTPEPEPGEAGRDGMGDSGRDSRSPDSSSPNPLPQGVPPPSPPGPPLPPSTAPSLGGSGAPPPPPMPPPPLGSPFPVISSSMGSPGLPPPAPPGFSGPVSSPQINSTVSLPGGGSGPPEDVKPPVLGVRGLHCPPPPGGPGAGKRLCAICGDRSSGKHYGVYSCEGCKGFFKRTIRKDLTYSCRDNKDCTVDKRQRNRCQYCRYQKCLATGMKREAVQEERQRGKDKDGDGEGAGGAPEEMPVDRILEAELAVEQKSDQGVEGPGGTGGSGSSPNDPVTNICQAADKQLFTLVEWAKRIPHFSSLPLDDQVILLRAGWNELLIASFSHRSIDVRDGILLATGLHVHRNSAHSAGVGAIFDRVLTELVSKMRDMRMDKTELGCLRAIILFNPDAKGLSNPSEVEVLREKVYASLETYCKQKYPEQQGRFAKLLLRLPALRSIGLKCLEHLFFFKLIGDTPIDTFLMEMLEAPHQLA
Sequence of human Thyroid Receptor alpha (THRa1), THRA (gene 7067) (P10827 whole entry, looked up, the tested form may be a part): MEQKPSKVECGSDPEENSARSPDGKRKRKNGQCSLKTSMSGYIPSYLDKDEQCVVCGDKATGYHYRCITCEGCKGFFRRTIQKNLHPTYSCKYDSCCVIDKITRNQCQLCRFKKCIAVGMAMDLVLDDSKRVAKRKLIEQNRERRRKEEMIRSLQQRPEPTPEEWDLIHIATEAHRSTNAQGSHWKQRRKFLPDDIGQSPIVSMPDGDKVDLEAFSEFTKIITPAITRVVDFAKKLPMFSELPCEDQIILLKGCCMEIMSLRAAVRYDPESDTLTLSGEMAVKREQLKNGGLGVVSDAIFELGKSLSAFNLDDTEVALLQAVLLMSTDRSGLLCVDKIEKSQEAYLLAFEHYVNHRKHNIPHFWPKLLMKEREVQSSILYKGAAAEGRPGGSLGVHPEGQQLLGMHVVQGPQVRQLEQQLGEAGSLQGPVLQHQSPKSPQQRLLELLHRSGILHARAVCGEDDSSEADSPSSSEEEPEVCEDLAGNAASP

Consider `COC(=O)c1c(Cl)c(Cl)c(C(=O)OC)c(Cl)c1Cl`, for which the result in [1], in assay [3], in [4], in assay [5], in assay [6] and in [7] was inactive. The result in assay [8], in [9], in assay [10], in assay [11], in [12] and in assay [13] was inactive. The outcome in [14] and in assay [15] was inactive. In assay [2], the half-maximal activity concentration (AC50) was 30.8 µM (active).

In the case of `O=C(O)c1cc(N=Nc2ccc(S(=O)(=O)Nc3ccccn3)cc2)ccc1O`, the molecule was classed as inactive in assay [1], in assay [2], in assay [3], in assay [4], in assay [5] and in [6]. The result in assay [7], in assay [8], in assay [9], in assay [10], in assay [11] and in assay [12] was inactive. Besides, the outcome in assay [13], in assay [14], in assay [15] and in assay [16] was inactive.

For `COC(=O)c1ccccc1O`, the molecule was called inactive in assay [1], in assay [3], in assay [4], in assay [5], in assay [6] and in assay [7]. Also, the result in [9], in [10], in assay [11], in assay [12], in [13] and in assay [14] was inactive. Also, the outcome in assay [15] was inactive. Also, the AC50 in assay [2] was 2.1 µM (active).

With `COc1ccc2sc(C(=O)Nc3nnn[nH]3)c(OC(C)C)c2c1`, the call in assay [1], in [2], in [17], in assay [13] and in [14] was inactive. The concentration at half-maximal activity (AC50) in [3] is 19.9 µM (active); in assay [4] it was 12.2 µM (active); in assay [5] it was 12.3 µM (active); in [6] it was 26.9 µM (active); in assay [7], 7.28 µM (active); in assay [8] it was 17.9 µM (active). Also, the AC50 in [9] was 16.1 µM (active); in [10] it was 12.5 µM (active); in assay [11] it was 14.2 µM (active); in assay [12] it was 4.45 µM (active); in assay [18] it was 20 µM (active); in assay [15], 12.7 µM (active).

Regarding `CCCCC(CC)COC(=O)CCCCCCCCC(=O)OCC(CC)CCCC` (configuration not stated), the outcome in assay [1], in [2], in [3], in [4], in [5] and in [7] was inactive. Moreover, the result in [9], in [10], in [11], in assay [19], in assay [12] and in assay [18] was inactive. The result in assay [13], in assay [14], in assay [15] and in assay [16] was inactive.

On to `Cc1[nH]cnc1C[C@H]1CCc2c(C)c3ccccc3n2C1=O`, for which the result in assay [1], in [2], in [20], in [3], in assay [4] and in assay [9] was inactive. In addition, the result in [17], in assay [11], in assay [13], in [14] and in assay [16] was inactive. Besides, the AC50 in assay [6] was 22.9 µM (active); in assay [7], 29.4 µM (active); in assay [10], 26 µM (active); in [19], 18.4 µM (active); in [12], 21.4 µM (active); in [18], 24 µM (active). Moreover, the AC50 in assay [15] was 22.5 µM (active).

Regarding `CC(O)CN(CCN(CC(C)O)CC(C)O)CC(C)O` (configuration not stated), the call in [1], in [2], in [3], in [4], in [5] and in assay [6] was inactive. Moreover, the result in assay [7], in assay [8], in assay [9], in [17], in assay [10] and in assay [11] was inactive. In addition, the outcome in assay [12], in assay [13], in assay [14] and in assay [15] was inactive.
